The results in this text go back to publication PMC4336329 (PLoS ONE, 2015).

Out of some 310,000 compounds screened, about 14,000 (4.5%) showed an effect of 50% or more. The effect is printed as a negative number. Many of the other results were omitted from the sample, so strong results are more common in it than they were.
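Further: peak tail current of the secondary pulse compared with the same well before compound.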

This assay deals with human ether-à-go-go-related gene (hERG) potassium channel (human, UniProt Q12809). Nature of the assay: primary screen, population patch clamp on CHO cells stably expressing hERG; higher = less effect of the substance.
Chain of human ether-à-go-go-related gene (hERG) potassium channel (Q12809 whole entry, looked up): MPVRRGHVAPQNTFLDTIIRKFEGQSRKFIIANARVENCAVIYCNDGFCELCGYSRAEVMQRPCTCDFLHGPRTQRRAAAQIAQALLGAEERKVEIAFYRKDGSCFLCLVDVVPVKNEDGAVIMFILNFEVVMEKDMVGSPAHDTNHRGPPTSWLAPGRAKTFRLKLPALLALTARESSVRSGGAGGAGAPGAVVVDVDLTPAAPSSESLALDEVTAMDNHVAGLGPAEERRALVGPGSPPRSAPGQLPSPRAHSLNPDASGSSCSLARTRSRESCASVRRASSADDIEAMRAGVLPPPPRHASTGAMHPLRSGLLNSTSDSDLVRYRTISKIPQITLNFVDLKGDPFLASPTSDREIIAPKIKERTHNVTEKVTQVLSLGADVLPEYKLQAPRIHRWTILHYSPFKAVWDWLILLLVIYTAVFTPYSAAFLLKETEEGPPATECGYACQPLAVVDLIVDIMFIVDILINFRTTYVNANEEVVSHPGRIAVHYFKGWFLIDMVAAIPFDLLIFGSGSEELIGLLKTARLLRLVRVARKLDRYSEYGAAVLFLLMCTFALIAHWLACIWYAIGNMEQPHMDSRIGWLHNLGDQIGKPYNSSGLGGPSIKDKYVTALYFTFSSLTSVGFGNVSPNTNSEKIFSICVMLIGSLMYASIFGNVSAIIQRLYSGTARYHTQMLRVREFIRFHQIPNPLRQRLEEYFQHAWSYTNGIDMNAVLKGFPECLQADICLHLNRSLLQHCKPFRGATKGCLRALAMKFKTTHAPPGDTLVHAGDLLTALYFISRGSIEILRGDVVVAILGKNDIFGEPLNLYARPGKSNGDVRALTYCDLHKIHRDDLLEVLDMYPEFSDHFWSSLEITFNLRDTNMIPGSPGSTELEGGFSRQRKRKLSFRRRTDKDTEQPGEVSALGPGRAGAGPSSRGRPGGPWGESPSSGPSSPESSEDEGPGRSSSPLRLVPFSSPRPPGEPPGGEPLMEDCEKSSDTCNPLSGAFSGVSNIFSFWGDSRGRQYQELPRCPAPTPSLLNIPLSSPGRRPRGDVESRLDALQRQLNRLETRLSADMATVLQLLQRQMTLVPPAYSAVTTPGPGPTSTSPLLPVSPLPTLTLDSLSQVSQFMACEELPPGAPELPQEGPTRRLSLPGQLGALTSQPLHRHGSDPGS
Consider `CN(CC(=O)Nc1cccc(F)c1)C(=O)c1ccc(N2CCCCC2)c([N+](=O)[O-])c1`, for which the “hERG current change (%, negative = inhibition) at 10uM” value was -8.94%.
On to `CCc1cccc(C)c1NC(=O)C1CCN(C(=O)c2ccc([N+](=O)[O-])cc2)CC1`, for which the “hERG current change (%, negative = inhibition) at 10uM” value stood at -48.2%.
Regarding `O=C(c1cccc(C(F)(F)F)c1)C1CCCN(Cc2ncc[nH]2)C1` (stereo not shown), the “hERG current change (%, negative = inhibition) at 10uM” value was 0.0209%.
As for `CCOc1ccc(NC(=O)c2ccccc2NC(=O)CN2CCN(C(C)=O)CC2)cc1`, the figure is -3.2%; as for `Cc1ccc(C(=O)C2CCN(C(=O)c3ccc(C)cc3)CC2)cc1`, -36.8%.
In the case of `COc1ccc(NC(=O)c2ccc(-c3ccc([N+](=O)[O-])cc3)o2)cc1OC` it was -64.9%; in that of `O=C(Cn1nnc(-c2ccccc2NC(=O)c2ccco2)n1)Nc1ccccc1`, 16.1%; in that of `O=C(CCCCCN1C(=O)[C@@H]2Cc3ccccc3CN2C1=O)N[C@@H](Cc1ccc(O)cc1)C(=O)O`, 1.02%.
In the case of `O=C(C1=C[C@H](c2coc3ccccc3c2=O)C[C@H](OCCCCO)O1)N1CCN(Cc2ccc3c(c2)OCO3)CC1` it was -64.4%; in that of `CCCCC(=O)NC(c1ccco1)c1c(O)ccc2ccccc12` (stereo not shown), -2.6%; in that of `O=C(CN1CCN(S(=O)(=O)c2ccc(F)c(Cl)c2)CC1)N1CCNC1=O`, -1.79%.
For the molecule `CCOc1ccccc1N1CCN(CC(O)COCc2cccs2)CC1` (stereo not shown), the “hERG current change (%, negative = inhibition) at 10uM” value is given as -32.1%.
For the molecule `CC(C)c1nc2sc3c(c2c(=O)n1N)CC(C)(C)OC3`, the “hERG current change (%, negative = inhibition) at 10uM” value is 8.71%.
Take `CCN(CC)CCNc1ncnc2c1sc1nc(N3CCCC3)c3c(c12)CC(C)(C)OC3`: the “hERG current change (%, negative = inhibition) at 10uM” value is reported as -65.5%.
As for `COc1ccc(O)c(CN2CCC(n3nccc3NC(=O)c3ccccc3Cl)CC2)c1`, the figure is -40.6%; as for `CCOC(=O)N1CCN(c2nnnn2-c2ccccc2)CC1`, -0.913%.
As for `COc1ccc(N2CCN(c3ccc(C(=O)O)cc3[N+](=O)[O-])CC2)cc1`, the figure is 11%; as for `OC(CN1CCN(Cc2ccccc2)CC1)c1ccccc1` (stereo not shown), -30.3%; as for `CC(C)c1nnc(NC(=O)CCC(=O)NC2CCCCC2)s1`, 1.73%.
Consider `CN1CCN(c2ccc([N+](=O)[O-])c(NCc3ccco3)c2)CC1`, for which the “hERG current change (%, negative = inhibition) at 10uM” value is on record as -51.9%.
As for `COc1ccccc1/C=C/CN1CCN(Cc2ccc(F)cc2)C(CCO)C1` (stereo not shown), the figure is -51%.
In the case of `Cc1ncc([N+](=O)[O-])n1CC(=O)NCc1ccccc1`, the “hERG current change (%, negative = inhibition) at 10uM” value was 16%.
As for `Cc1ccc(Cn2nnc3c(=O)n(CC(=O)c4ccccc4)cnc32)cc1`, the figure is -0.591%; as for `COCCNC(=O)C(c1ccc(F)cc1)N(CCOC)C(=O)CCC(=O)Nc1nccs1` (stereo not shown), 0.0239%; as for `CC(=O)N1CCc2cc(S(=O)(=O)CCC(=O)N3CCN(c4ccccc4)CC3)ccc21`, 7.15%.
In the case of `COc1ccc(NS(=O)(=O)c2cc(-c3cnc(C4CC4)o3)ccc2C)cc1` it was 6.02%; in that of `COc1ccc(NC(=O)c2sc(NC(=O)COc3ccccc3)nc2C)cc1`, 1.76%; in that of `COc1ccc(NS(=O)(=O)c2cccc3cccnc23)cc1OC`, 24.2%.
On to `COc1ccc(N2CCN(C(=O)CCc3ccc(S(=O)(=O)NCC(C)C)cc3)CC2)cc1`, for which the “hERG current change (%, negative = inhibition) at 10uM” value is on record as -57.1%.
With `COC1=CC(=O)C[C@@H](C)[C@]12Oc1c(Cl)c(OC)cc(OC)c1C2=O`, the “hERG current change (%, negative = inhibition) at 10uM” value was -9.99%.
In the case of `COc1ccc(C(CNC(=O)c2ccc(Cl)c(S(=O)(=O)N3CCCC3)c2)N2CCCC2)cc1` (stereo not shown), the “hERG current change (%, negative = inhibition) at 10uM” value was -57.6%.
As for `COc1ccc(CSc2nc3ccccc3c(=O)n2CCCN2CCOCC2)cc1F`, the figure is -53.4%.
As for `O=C(CSc1nc(Nc2ccccc2)nc(N2CCOCC2)n1)N1CCCC1`, the figure is -60.4%; as for `COc1ccc(-c2nnc(SC(C(=O)c3c[nH]c4ccccc34)c3ccccc3)n2N)cc1OC` (stereo not shown), 2.03%; as for `CC(C)N1CCN(Cc2ccc3nsnc3c2)CC1CCO` (stereo not shown), 8.66%.
Regarding `CN(C)Cc1c(O)ccc2cc(-c3nc4ccccc4n3C)c(=O)oc12`, the “hERG current change (%, negative = inhibition) at 10uM” value was determined as 10.2%.
Regarding `O=C(CN1CCCCCC1)Nc1ccc(Br)cc1`, the “hERG current change (%, negative = inhibition) at 10uM” value is -32.3%.
In the case of `COc1ccc(C2=NS(=O)(=O)N(C)C(C(=O)Nc3ccc(OC)c(OC)c3)=C2)cc1` it was -11.9%.
As to `COc1ccc2[nH]c(C(=O)N3CCC(n4nccc4NC(=O)C4CC4)CC3)c(C)c2c1`, the “hERG current change (%, negative = inhibition) at 10uM” value is on record as -30.4%.
Consider `COc1ccc(S(=O)(=O)NCc2ccco2)cc1C(=O)N1CCOCC1`, for which the “hERG current change (%, negative = inhibition) at 10uM” value is 21%.
In the case of `COc1cc(C(O)CN)ccc1O.Cl` (stereo not shown) it was 3.21%; in that of `Cc1oc(-c2cc(F)ccc2F)nc1CN1CCN(C)C(=O)[C@@H]1C`, 8.32%.
Take `CCC1=NN(C(=O)c2ccc(C)cc2)C(O)(c2ccc(Br)cc2)C1` (stereo not shown): the “hERG current change (%, negative = inhibition) at 10uM” value came out at -10.7%.
Turning to `OCCN1CCN(c2nc(-c3ccccc3)c3cc(Br)ccc3n2)CC1`, the “hERG current change (%, negative = inhibition) at 10uM” value is -47.7%.
For `COCCN(CC(=O)Nc1cccc(C)c1C)C(=O)c1ccc2ccccc2n1`, the “hERG current change (%, negative = inhibition) at 10uM” value was -0.121%.
Regarding `C/C(=N\N1CCN(Cc2ccc(Cl)cc2)CC1)c1ccc(F)cc1`, the “hERG current change (%, negative = inhibition) at 10uM” value was -51.6%.
As for `COc1ccccc1/C=C1/C(=O)N(c2ccc([N+](=O)[O-])cc2)N=C1C`, the figure is 12.7%; as for `COc1ccc(CCNC(=S)NCCc2ccc(OC)c(OC)c2)cc1OC`, 5.11%.
As for `CCC[N+](C)(C)C(C)C(OC(C)=O)c1ccccc1.[I-]` (stereo not shown), the figure is 15.5%; as for `CCOC(=O)c1cc2occc2n1CC(=O)Nc1ccc(OC)cc1OC`, -15%; as for `CCN1CCN(CCNC(=O)c2ccc3nc(-c4cccc(C)c4)c(-c4cccc(C)c4)nc3c2)CC1`, -73.9%.
For `C=CCN=C(C)C1=C(O)CCC1=O`, the “hERG current change (%, negative = inhibition) at 10uM” value was 16.5%.
Take `C/C=C/c1ccc(OCC(O)CN(C)Cc2ccc(SC)cc2)c(OC)c1.O=C(O)C(=O)O` (stereo not shown): the “hERG current change (%, negative = inhibition) at 10uM” value is -71.2%.
As for `O=C(NNC(=S)NC(=O)C12CC3CC(CC(C3)C1)C2)c1ccncc1`, the “hERG current change (%, negative = inhibition) at 10uM” value was 19.8%.
As for `CCOC(=O)Cc1csc(NC(=S)NC(=O)c2ccc([N+](=O)[O-])cc2)n1`, the figure is 13.8%.
In the case of `Cc1cc(=O)oc2cc(OCC(=O)Nc3ccccc3C(=O)O)ccc12` it was 11.6%; in that of `O=C(NCc1cccc(Br)c1)c1cc(-c2ccccc2)nn1CC1CC(c2cccc([N+](=O)[O-])c2)=NO1` (stereo not shown), -0.929%.
Take `CC1CCCCN1CC(=O)NC(c1ccccc1)c1ccccc1.O=C(O)C(=O)O` (stereo not shown): the “hERG current change (%, negative = inhibition) at 10uM” value is recorded as -65.8%.
As for `CC(C)N1CCN(Cc2ccc(Sc3nncn3C)o2)CC1CCO` (stereo not shown), the figure is 22.9%.
In the case of `CCCN(CCC)CCCNC(=S)Nc1ccc2nc(N3CCCC3)cc(C)c2c1` it was -60.4%; in that of `Cc1ccc(C(C)(C)C)c(OCCCn2ccnc2)c1.O=C(O)C(=O)O`, -16.6%; in that of `COc1cc2c(cc1OC)CN(C(=O)CCNS(=O)(=O)c1ccc(Br)cc1)CC2`, -36.8%.
With `Cc1cccn2c(=O)c3cc(C#N)c(=O)n(-c4c(C)n(C)n(-c5ccccc5)c4=O)c3nc12`, the “hERG current change (%, negative = inhibition) at 10uM” value was -7.5%.
As for `CS(=O)(=O)c1ccc(-n2c(=O)n(Cc3ccccc3)c(=O)c3[nH]cnc32)cc1`, the figure is -45.7%; as for `COC(=O)CSc1nnc(SCc2ccc(Cl)cc2)s1`, -0.477%; as for `Cn1c(SCC(=O)N2CCN(c3cccc(Cl)c3)CC2)nnc1-c1ccncc1`, -55.9%.
In the case of `C=CCOc1cccc(C2C(C(=O)c3ccc(C)o3)=C(O)C(=O)N2CCCn2ccnc2)c1` (stereo not shown) it was 9.13%.
With `CCOC(=O)C1(Cc2cccc(OC)c2)CCN(Cc2cnc(N)nc2)CC1`, the “hERG current change (%, negative = inhibition) at 10uM” value is reported as -28.2%.
On to `O=C(O)C(=O)O.O=S(=O)(c1ccc(F)cc1)N1CCC(N2CCCCCC2)CC1`, for which the “hERG current change (%, negative = inhibition) at 10uM” value is on record as -26.3%.
Take `Cc1cccc(NC(=O)CN2CCN(C(=O)c3ccc(OCc4cn5ccccc5n4)cc3)CC2)c1C`: the “hERG current change (%, negative = inhibition) at 10uM” value is -46.5%.
Turning to `CC(=O)c1c(C)n(CCCOC(C)C)c2ccc(O)cc12`, the “hERG current change (%, negative = inhibition) at 10uM” value stood at -30.4%.
As for `O=C(O)c1cccc(N2C(=O)Nc3ccccc3N2O)c1`, the figure is 10.2%.
As to `O=C(Nc1ccc2c(c1)OCO2)c1cc(-c2ccc(O)cc2)on1`, the “hERG current change (%, negative = inhibition) at 10uM” value was 22.4%.
As to `[O-]/C(=C(\C(=S)Nc1ccc(SC(F)F)cc1)[n+]1ccccc1)c1cc(Cl)ccc1Cl`, the “hERG current change (%, negative = inhibition) at 10uM” value was 1.83%.
As for `CN(C)CCCNc1ccc(-c2nn(C)c(=O)c3ccccc23)cc1[N+](=O)[O-]`, the figure is -16%.
Regarding `COc1ccc(OC)c(NC(=O)c2cc3ccccc3cc2OC)c1`, the “hERG current change (%, negative = inhibition) at 10uM” value is on record as 2.44%.
In the case of `COc1c(Cl)cc(C(=O)Nc2ccccc2-c2ccccc2)cc1Cl` it was 0.345%.
As for `Cc1ccc(S(=O)(=O)Cn2nnnc2CN2CCN(Cc3ccc4c(c3)OCO4)CC2)cc1`, the figure is -28.7%.
In the case of `O=C(Nc1ccc([N+](=O)[O-])cn1)c1cc(-c2cccc(Cl)c2)nc2ccccc12` it was -8.44%; in that of `COc1ccc(N2CCN(C(=O)CCc3nnc4ccc(N5CCCC5)nn34)CC2)cc1`, -7.68%.
With `Cc1ccc(S(=O)(=O)NC(=O)c2cc(C)n(CCCn3ccnc3)c2C)cc1`, the “hERG current change (%, negative = inhibition) at 10uM” value was -2.28%.
For the molecule `CCN1CCN(C(=O)CCc2nnc3ccc(N4CCN(c5cccc(OC)c5)CC4)nn23)CC1`, the “hERG current change (%, negative = inhibition) at 10uM” value is listed as -5.55%.
As for `CC1(C)CC2CC(C)(CN2C(=O)c2ccc([N+](=O)[O-])cc2)C1` (stereo not shown), the figure is -62.4%; as for `OCCC1CN(Cc2cccc(OC3CCCC3)c2)CCN1Cc1ccsc1` (stereo not shown), -70%.
In the case of `Cc1ccc(C(=O)N2CCc3ccccc32)cc1NC(=O)c1ccco1` it was -68.1%; in that of `O=C(Nc1ccc(CN2CCOCC2)cc1)c1ccc(Br)o1`, 1.56%.
With `O=C(CSc1nc2c(cnn2-c2ccccc2)c(=O)[nH]1)N1N=C(c2cccs2)CC1c1ccc(F)cc1` (stereo not shown), the “hERG current change (%, negative = inhibition) at 10uM” value is recorded as 16%.
Regarding `CC(Sc1nc2ccccc2c(=O)n1CC1CCCO1)C(=O)N(C)Cc1ccccc1` (stereo not shown), the “hERG current change (%, negative = inhibition) at 10uM” value is listed as -59.8%.
As for `CC(=O)SC(C)CC(=O)Nc1ccccc1` (stereo not shown), the figure is 7.33%; as for `Cc1cc(/C=C2\C(=O)NC(=O)N(Cc3ccco3)C2=O)c(C)n1-c1ccc(C(=O)O)cc1`, 12.2%; as for `COc1ccc(N2CCN(CCCNC(=O)C3CCCN(S(=O)(=O)c4c(C)n[nH]c4C)C3)CC2)cc1` (stereo not shown), 8.03%.
As for `COc1cc(CCC(=O)Nc2nccs2)cc(OC)c1OC`, the figure is 3.1%.
As for `CCN(CC)CCn1c2ccc(Cl)cc2c2nc(C)sc21.Cl`, the figure is -68.2%; as for `CC1Cc2ccccc2N1C(=O)COC(=O)C1=COCCO1` (stereo not shown), -7.1%.
